From PubChem BioAssay (NCATS)
Inconclusive results are not listed. Active and inactive are the calls of the source. Calls follow the shape of the dose curve; as a rule, active = well fitted curve in the direction sought with a large enough effect; inconclusive = small, poorly fitted or top-dose-only effect, or another doubt; inactive = no such curve, though single readings can be large; an effect the other way counts as inactive or inconclusive.

Key:
[1] = P-glycoprotein substrates identified in KB-8-5-11 adenocarcinoma cell line, qHTS therapeutic library screen (AID 1346987); also: nearly all actives have a fitted effect of over 65% in size; as to activity change, negative = cytotoxicity: series mostly up to about 44 µM
In short: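 In this qHTS, P-gp-rich KB-8-5-11 cells received library compounds across a concentration range. Viability was quantified by luminescence after 72 h at 37 degree C.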

[2] = tested on: Zika virus NS2B-NS3 protease (unlinked complex); assay: Primary screen GU Rhodamine qHTS for Zika virus inhibitors: Unlinked NS2B-NS3 protease assay (AID 1347159); also: nearly all actives have a fitted effect of over 60% in size
In short: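 Enzyme 25 nM in Tris-HCl pH 8.0 + 0.01% Tween 20; compounds up to 114 microM, 15 min RT dark; + Rhod110 substrate 1.5 microM; read t0 and 15 min; delta fluorescence → % inhibition → 4-parameter Hill fit.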

[3] = tested on: Zika virus NS2B-NS3 protease (linked construct); assay: Primary screen NINDS Rhodamine qHTS for Zika virus inhibitors (AID 1347160); also: nearly all actives have a fitted effect of over 55% in size
In short: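 Enzyme (25 nM, linked NS2B-NS3) was preincubated 15 min with compound in 10 mM Tris-HCl pH 8.0, 0.01% Tween 20. Rhodamine110 substrate (1.5 microM) was then added and fluorescence read at start and after 15 min.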
% is scaled to controls: 0 for no effect and ±100 for the full control effect.

CO[C@@H]1[C@]2(O)C(=O)N3/C=C\C(C)(C)c4[nH]c5ccccc5c4/C=C\3C(=O)N2[C@]23[C@H](CO)C(C)(C)N2c2ccccc2[C@]13O
inactive: Potency [1] | Potency [2] | Potency [3]

COc1cc(O)cc(C)c1C(=O)O[C@H]1[C@@H](O)[C@@H](n2ccc(=O)[nH]c2=O)O[C@@H]1CO
inactive: Potency [1] | Potency [2] | Potency [3]

CNc1nc(Nc2cn(C(C)(C)C#N)nc2C)ncc1C(F)(F)F
inactive: Potency [1] | Potency [2] | Potency [3]

COc1ccc([C@H]2OC[C@H]3[C@@H]2CO[C@@H]3c2ccc(O[C@@H]3O[C@H](CO)C(O)[C@H](O)[C@H]3O)c(OC)c2)cc1OC (stereo partly drawn)
inactive: Potency [1] | Potency [2] | Potency [3]

COC(=O)C[C@H]1C(C)(C)[C@H](OC(=O)C(C)C)C2CC3=C4CC(=O)O[C@@H](c5ccoc5)[C@]4(C)CCC3[C@@]1(C)C2=O (stereo partly drawn)
inactive: Potency [1] | Potency [2] | Potency [3]

C[C@@H]1CC[C@]2(C(=O)O[C@@H]3O[C@H](CO[C@@H]4O[C@H](CO)[C@@H](O[C@@H]5O[C@@H](C)[C@H](O)[C@@H](O)[C@H]5O)[C@H](O)[C@H]4O)[C@@H](O)[C@H](O)[C@H]3O)CC[C@]3(C)C(=CCC4[C@@]5(C)C[C@@H](O)[C@H](O)[C@@](C)(CO)C5CC[C@]43C)C2[C@H]1C (stereo partly drawn)
inactive: activity change, negative = cytotoxicity [1] 2.95% [at 9.29 µM] | Potency [2] | Potency [3]

C=C1[C@H](OC(C)=O)[C@H]2[C@@H](OC(=O)c3ccccc3)[C@@H](C)C[C@]2(O)[C@@H](OC(C)=O)[C@H](C)/C=C/C(C)(C)C(=O)[C@H](OC(C)=O)[C@H]1OC(C)=O
inactive: Potency [1] | Potency [2] | Potency [3]

CC(=O)O[C@@H]1C[C@@H](C)[C@](O)(CCC2=CC(=O)OC2)[C@@]2(C)CCCC(C)(C)C12 (stereo partly drawn)
inactive: Potency [1] | Potency [2] | Potency [3]

C=C(C)C1CCC2(C(=O)OC3OC(COC4OC(CO)C(O)C(O)C4O)C(OC4OC(C)C(O)C(O)C4O)C(O)C3O)CCC3(C(=O)O)C(CCC4C5(C)CCC(=O)C(C)(C)C5CCC43C)C12 (stereo not drawn)
inactive: outcome [1] inactive [at 9.29 µM] | Potency [2] | Potency [3]

COc1ccc(C(=O)NCc2cc(C(C)C)no2)cc1OC1CCN(C)CC1
inactive: Potency [1] | Potency [2] | Potency [3]

O=C(NC1CCN(CC(F)(F)F)CC1)c1ccc(-c2cccc(F)c2)nc1
inactive: Potency [1] | Potency [2] | Potency [3]

Cc1nnc(-c2sc(NC(=O)[C@H](C(C)C)n3c(=O)[nH]c4ccccc4c3=O)nc2C)o1
inactive: Potency [1] | Potency [2] | Potency [3]

CC1OC(O[C@@H]2[C@H](O)[C@@H](OC3OC(CO)C(O)C(O)C3O)[C@H](OC(=O)[C@]34CCC(C)(C)C[C@H]3C3=CCC5[C@@]6(C)CC[C@H](O[C@@H]7O[C@H](C(=O)O)[C@@H](O)[C@H](O[C@@H]8OC[C@@H](O)[C@H](O)[C@H]8O)[C@H]7O[C@@H]7O[C@H](CO)[C@H](O)[C@H](O)[C@H]7O)[C@@](C)(C=O)C6CC[C@@]5(C)[C@]3(C)C[C@H]4O)O[C@@H]2C)C(O)C(O)C1OC1OCC(O)C(O)C1O (stereo partly drawn)
inactive: outcome [1] inactive [at 5.11 µM] | activity change, negative = inhibition [2] 87.6% [at 19.1 µM] | Potency [3]

CC(=O)OC[C@]12[C@@H](OC(=O)c3ccoc3)C[C@@H]3[C@@H](OC(C)=O)[C@]1(OC3(C)C)[C@@](C)(O)C[C@H](OC(=O)c1ccoc1)[C@@H]2OC(=O)c1ccoc1
inactive: Potency [1] | Potency [2] | Potency [3]

COC(=O)/C=C/c1ccc(O[C@@H]2O[C@H](CO)[C@@H](O)[C@H](O)[C@H]2O)cc1
inactive: Potency [1] | Potency [2] | Potency [3]

Cc1ccc(-c2c(-c3nn(C)c4ncnc(N5CC[C@H](N6CCCCC6)C5)c34)cnn2C)cc1
inactive: Potency [1] | Potency [2] | Potency [3]

CC(=O)/C=C/C1(O)C(C)=CC(=O)CC1(C)C (stereo not drawn)
inactive: Potency [1] | Potency [2] | Potency [3]

COc1cc(C[C@@]2(O)CO[C@@H](c3ccc(O[C@@H]4O[C@H](CO)[C@@H](O)[C@H](O)[C@H]4O)c(OC)c3)[C@H]2CO)ccc1O
inactive: Potency [1] | Potency [2] | Potency [3]

CNC(=O)c1ccc2c(c1)CCO[C@H]2CCN1CCN(c2ccc(C(N)=O)cc2)CC1
inactive: Potency [1] | Potency [2] | Potency [3]

O=C(Cc1ccccc1)OC[C@H]1O[C@H](O[C@H]2O[C@H](CO)[C@@H](O)[C@H](O)[C@H]2O)[C@H](O)[C@@H](O)[C@@H]1O
inactive: Potency [1] | Potency [2] | Potency [3]

Cc1ncc(NC(=O)c2ccc(CN3CCN(C)CC3)c(C(F)(F)F)c2)cc1Nc1nccc(-c2cccnc2)n1
inactive: Potency [1] | Potency [2] | Potency [3]

COC1OC(O)C2(CCC3(O2)C(C)CC2OC(=O)C4(C)CCCC3(C)C24)C1O (stereo not drawn)
inactive: Potency [1] | Potency [2] | Potency [3]

O=C(O[C@@H]1O[C@H](CO)[C@@H](O)[C@H](O)[C@H]1O)c1ccccc1
inactive: Potency [1] | Potency [2] | Potency [3]

COC(=O)C1=CO[C@@H](O[C@@H]2O[C@H](CO)[C@@H](O)[C@H](O)[C@H]2O)[C@@H]2[C@@H](C)[C@@H](O)C(O)[C@H]12 (stereo partly drawn)
inactive: Potency [1] | Potency [2] | Potency [3]

N[C@@H](CCNCc1ccc(Cl)cc1)C(=O)N1CCCCC1
inactive: Potency [1] | Potency [2] | Potency [3]

C=CC(C)(CC/C=C(\C)C(=O)OC[C@H]1O[C@@H](OC(C)(C=C)CC/C=C(\C)C(=O)O[C@H]2[C@H](O)[C@@H](O)[C@H](OC(C)(C=C)CC/C=C(\C)C(=O)O)O[C@@H]2CO)[C@H](O)[C@@H](O)[C@@H]1O)O[C@@H]1O[C@H](CO)[C@@H](O)[C@H](O)[C@H]1O (stereo partly drawn)
inactive: outcome [1] inactive [at 9.29 µM] | Potency [2] | Potency [3]
